Data taken from the supplement of paper PMC12819154, “High-throughput peptide-centric local stability assay extends protein–ligand identification to membrane proteins, tissues and bacteria” (Nature Structural & Molecular Biology, 2025).

compound: CN[C@@H]1C[C@H]2O[C@@](C)([C@@H]1OC)n1c3ccccc3c3c4c(c5c6ccccc6n2c5c31)C(=O)NC4 [staurosporine]; test: log2 fold change of tryptic peptide abundance, ligand vs vehicle (limited proteolysis) (log2 ratio); higher = more trypsin-susceptible (destabilized); details: ligand concentration: 20 uM; sample: mouse liver crude lysate; replicate design: treated separately

Chain of UniProt P30681 (P30681 whole entry): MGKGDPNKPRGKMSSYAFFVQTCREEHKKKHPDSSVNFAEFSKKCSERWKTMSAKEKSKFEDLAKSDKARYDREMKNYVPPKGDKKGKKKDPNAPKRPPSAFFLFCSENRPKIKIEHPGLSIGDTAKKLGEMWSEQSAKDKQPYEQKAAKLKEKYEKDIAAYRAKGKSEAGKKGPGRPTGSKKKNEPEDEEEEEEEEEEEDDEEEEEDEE
Chain of UniProt P43142 (P43142 whole entry): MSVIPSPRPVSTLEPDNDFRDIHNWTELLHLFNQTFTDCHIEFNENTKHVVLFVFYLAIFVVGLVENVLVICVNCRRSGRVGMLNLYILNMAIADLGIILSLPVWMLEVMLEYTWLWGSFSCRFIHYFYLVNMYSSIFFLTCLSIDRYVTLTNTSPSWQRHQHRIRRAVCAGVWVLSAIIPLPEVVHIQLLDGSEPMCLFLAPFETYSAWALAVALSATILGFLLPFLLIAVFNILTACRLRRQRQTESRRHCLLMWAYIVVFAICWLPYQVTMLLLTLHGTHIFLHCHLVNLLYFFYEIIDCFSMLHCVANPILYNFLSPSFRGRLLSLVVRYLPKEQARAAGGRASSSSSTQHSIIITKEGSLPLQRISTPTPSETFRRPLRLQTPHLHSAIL
Chain of UniProt Q07417 (Q07417 whole entry): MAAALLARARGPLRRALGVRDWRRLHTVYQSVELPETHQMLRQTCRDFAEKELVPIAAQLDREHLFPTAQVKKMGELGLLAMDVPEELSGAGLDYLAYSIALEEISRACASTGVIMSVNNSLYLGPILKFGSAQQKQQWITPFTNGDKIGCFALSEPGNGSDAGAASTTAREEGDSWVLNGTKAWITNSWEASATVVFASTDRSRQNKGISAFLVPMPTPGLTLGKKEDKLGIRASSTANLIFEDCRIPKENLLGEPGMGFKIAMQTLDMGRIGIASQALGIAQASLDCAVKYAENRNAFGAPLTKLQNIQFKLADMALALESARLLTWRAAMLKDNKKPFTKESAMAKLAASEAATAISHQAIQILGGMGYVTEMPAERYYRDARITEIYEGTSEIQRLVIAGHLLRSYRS
Chain of UniProt P97742 (P97742 whole entry): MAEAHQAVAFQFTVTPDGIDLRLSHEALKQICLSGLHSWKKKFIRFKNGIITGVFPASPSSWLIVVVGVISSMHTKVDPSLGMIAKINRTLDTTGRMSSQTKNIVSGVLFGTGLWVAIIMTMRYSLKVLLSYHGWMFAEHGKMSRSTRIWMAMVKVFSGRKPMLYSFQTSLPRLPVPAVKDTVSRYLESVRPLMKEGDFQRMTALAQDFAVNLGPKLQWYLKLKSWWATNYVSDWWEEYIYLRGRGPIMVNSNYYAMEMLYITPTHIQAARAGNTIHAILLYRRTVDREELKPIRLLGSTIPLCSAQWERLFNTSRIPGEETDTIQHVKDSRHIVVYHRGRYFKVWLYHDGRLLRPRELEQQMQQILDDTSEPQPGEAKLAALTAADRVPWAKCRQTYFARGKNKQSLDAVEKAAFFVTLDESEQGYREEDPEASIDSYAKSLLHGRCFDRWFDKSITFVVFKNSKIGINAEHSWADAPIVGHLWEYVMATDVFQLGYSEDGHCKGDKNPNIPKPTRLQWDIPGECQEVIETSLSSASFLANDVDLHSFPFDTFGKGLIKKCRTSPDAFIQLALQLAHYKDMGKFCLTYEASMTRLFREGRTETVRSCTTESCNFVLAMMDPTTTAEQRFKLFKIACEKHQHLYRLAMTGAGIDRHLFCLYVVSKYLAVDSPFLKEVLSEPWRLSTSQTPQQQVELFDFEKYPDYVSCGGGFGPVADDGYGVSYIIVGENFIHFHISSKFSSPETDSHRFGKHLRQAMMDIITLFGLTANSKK
Chain of UniProt Q8JZR0 (Q8JZR0 whole entry): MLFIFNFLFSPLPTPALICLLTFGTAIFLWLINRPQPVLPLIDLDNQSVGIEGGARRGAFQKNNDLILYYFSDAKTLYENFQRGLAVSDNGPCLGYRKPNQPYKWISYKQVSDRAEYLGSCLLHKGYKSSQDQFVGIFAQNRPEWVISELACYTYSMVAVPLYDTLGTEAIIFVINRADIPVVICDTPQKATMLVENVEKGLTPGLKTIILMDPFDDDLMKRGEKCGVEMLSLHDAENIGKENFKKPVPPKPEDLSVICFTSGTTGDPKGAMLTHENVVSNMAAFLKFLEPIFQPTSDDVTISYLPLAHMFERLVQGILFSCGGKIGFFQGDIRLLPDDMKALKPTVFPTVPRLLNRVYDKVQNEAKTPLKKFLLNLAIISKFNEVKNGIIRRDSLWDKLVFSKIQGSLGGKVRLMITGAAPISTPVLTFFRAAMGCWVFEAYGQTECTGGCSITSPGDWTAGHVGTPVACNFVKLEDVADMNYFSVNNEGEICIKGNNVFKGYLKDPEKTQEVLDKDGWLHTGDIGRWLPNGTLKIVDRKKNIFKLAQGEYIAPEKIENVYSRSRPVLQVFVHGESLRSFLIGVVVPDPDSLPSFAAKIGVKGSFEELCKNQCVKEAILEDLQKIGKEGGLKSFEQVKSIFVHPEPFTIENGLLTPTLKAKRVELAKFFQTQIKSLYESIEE
Chain of UniProt Q8R1Z9 (Q8R1Z9 whole entry): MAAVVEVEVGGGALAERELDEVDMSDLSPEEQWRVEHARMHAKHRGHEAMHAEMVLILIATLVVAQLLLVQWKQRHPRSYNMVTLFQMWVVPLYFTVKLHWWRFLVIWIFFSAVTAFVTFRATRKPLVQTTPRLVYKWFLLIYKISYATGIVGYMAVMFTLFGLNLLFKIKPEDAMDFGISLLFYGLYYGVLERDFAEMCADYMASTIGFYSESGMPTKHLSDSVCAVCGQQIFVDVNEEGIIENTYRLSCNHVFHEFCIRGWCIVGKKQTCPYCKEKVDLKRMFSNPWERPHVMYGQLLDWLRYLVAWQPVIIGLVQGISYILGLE
Chain of UniProt O35099 (O35099 whole entry): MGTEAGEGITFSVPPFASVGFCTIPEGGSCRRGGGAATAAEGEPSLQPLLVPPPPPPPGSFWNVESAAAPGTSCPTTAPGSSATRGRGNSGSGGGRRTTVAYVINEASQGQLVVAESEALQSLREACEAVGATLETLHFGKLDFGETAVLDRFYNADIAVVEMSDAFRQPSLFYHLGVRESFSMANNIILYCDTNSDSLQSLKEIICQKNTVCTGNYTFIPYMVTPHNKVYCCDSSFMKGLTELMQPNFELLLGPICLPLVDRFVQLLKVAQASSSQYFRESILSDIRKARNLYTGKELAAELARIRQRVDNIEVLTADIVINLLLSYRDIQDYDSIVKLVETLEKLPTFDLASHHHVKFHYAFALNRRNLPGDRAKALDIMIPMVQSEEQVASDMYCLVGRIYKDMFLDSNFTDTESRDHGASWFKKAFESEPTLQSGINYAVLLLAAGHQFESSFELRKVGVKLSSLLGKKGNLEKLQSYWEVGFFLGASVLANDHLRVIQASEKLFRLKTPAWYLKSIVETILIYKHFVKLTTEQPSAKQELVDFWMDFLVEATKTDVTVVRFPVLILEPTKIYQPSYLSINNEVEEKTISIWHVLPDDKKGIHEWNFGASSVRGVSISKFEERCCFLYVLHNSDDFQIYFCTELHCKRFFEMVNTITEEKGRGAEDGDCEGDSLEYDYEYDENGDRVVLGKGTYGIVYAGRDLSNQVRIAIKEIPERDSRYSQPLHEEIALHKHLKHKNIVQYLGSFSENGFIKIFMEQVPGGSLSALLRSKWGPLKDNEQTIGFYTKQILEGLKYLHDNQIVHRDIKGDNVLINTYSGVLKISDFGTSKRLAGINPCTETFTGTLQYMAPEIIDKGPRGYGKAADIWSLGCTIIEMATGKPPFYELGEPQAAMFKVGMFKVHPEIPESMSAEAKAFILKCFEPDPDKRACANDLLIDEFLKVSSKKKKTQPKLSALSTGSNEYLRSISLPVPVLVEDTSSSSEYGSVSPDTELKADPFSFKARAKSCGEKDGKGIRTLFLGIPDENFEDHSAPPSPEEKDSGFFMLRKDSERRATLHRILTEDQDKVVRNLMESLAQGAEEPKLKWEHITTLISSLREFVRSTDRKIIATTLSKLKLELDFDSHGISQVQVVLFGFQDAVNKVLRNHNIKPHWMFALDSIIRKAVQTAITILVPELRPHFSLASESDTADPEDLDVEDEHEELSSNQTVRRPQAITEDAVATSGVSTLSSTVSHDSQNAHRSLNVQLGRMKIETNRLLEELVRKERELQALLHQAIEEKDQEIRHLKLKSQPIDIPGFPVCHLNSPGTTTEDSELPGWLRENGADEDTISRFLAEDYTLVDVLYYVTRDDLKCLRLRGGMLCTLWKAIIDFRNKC
Chain of UniProt Q9D2C7 (Q9D2C7 whole entry): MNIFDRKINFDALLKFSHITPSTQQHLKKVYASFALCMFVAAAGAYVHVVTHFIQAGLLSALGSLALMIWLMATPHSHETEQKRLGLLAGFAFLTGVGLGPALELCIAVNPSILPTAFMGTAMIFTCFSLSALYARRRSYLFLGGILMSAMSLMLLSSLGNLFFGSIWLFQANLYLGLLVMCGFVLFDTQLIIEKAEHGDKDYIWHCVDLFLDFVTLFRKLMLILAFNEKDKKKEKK
Chain of UniProt Q9Z2W1 (Q9Z2W1 whole entry): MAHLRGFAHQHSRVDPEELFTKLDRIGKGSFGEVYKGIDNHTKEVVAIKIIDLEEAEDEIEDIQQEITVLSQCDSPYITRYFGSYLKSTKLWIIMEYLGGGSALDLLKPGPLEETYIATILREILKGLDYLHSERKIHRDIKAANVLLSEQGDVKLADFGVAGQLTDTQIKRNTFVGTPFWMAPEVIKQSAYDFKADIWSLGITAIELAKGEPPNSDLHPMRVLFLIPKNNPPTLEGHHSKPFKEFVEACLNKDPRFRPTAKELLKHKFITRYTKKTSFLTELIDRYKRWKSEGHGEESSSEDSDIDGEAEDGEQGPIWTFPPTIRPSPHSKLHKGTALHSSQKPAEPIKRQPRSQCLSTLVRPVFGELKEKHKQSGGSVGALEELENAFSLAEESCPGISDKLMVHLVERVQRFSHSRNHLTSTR
Chain of UniProt P70349 (P70349 whole entry): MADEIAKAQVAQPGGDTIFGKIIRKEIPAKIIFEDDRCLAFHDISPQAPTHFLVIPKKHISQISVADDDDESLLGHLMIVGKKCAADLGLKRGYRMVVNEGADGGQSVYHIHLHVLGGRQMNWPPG

Row | Target | log2 fold change
1 | UniProt Q9CQE7 (peptide sequence: QFDAYPK, peptide start residue: 9) | 0.366
2 | UniProt Q920L1 (peptide sequence: VAPLVQSLCAK, peptide start residue: 402) | 0.439
3 | UniProt Q9Z2W1 (peptide sequence: GSFGEVYK, peptide start residue: 29) | -2.09
4 | UniProt Q99J56 (peptide sequence: GGVSGFGVPPASMR, peptide start residue: 215) | 0.327
5 | UniProt P83510 (peptide sequence: NIATYYGAFIK, peptide start residue: 81) | -0.608
6 | UniProt O70579 (peptide sequence: NVLSLLHQR, peptide start residue: 249) | 0.904
7 | UniProt Q61335 (peptide sequence: QAESASEAAK, peptide start residue: 139) | 0.352
8 | UniProt O35099 (peptide sequence: YLHDNQIVHR, peptide start residue: 800) | -3.12
9 | UniProt Q07417 (peptide sequence: GISAFLVPMPTPGLTLGKKEDK, peptide start residue: 209) | 0.268
10 | UniProt Q64459 (peptide sequence: ALLSPTFTSGK, peptide start residue: 131) | -0.273
11 | UniProt Q61083 (peptide sequence: LLGQGAFGR, peptide start residue: 361) | -1.9
12 | UniProt Q99KG5 (peptide sequence: VLYYMEK, peptide start residue: 347) | -0.236
13 | UniProt P13516 (peptide sequence: TVPLHLEEDIRPEMK, peptide start residue: 33) | 0.245
14 | UniProt P70424 (peptide sequence: VLGSGAFGTVYK, peptide start residue: 719) | -1.19
15 | UniProt P97864 (peptide sequence: LFFIQACR, peptide start residue: 180) | -0.485
16 | UniProt Q9D2C7 (peptide sequence: MNIFDRK, peptide start residue: 1) | 0.348
17 | UniProt P47809 (peptide sequence: ISPEQHWDFTAEDLK, peptide start residue: 87) | -0.533
18 | UniProt P43142 (peptide sequence: YLPKEQAR, peptide start residue: 334) | -0.325
19 | UniProt Q9WTK7 (peptide sequence: SMTVVPYLEDLHGR, peptide start residue: 334) | 1.41

Row | Target | log2 fold change
20 | UniProt Q2TBE6 (peptide sequence: RFEAEPLPENTNR, peptide start residue: 276) | -2.23
21 | UniProt Q8JZR0 (peptide sequence: GYLKDPEK, peptide start residue: 503) | 0.616
22 | UniProt P30681 (peptide sequence: MSSYAFFVQTCREEHK, peptide start residue: 13) | -0.185
23 | UniProt Q4LDG0 (peptide sequence: NQPFLGYR, peptide start residue: 501) | 0.345
24 | UniProt P70349 (peptide sequence: IIFEDDR, peptide start residue: 31) | -0.309
25 | UniProt Q8R1Z9 (peptide sequence: LSCNHVFHEFCIR, peptide start residue: 249) | 1.08
26 | UniProt Q8CAS9 (peptide sequence: NILDYVTK, peptide start residue: 221) | 0.389
27 | UniProt P97742 (peptide sequence: IWMAMVK, peptide start residue: 149) | 0.562
28 | UniProt A2A974 (peptide sequence: SLSDKDLR, peptide start residue: 303) | 0.2
29 | UniProt Q8BGS7 (peptide sequence: LFQLPTPPLSR, peptide start residue: 35) | 0.348
30 | UniProt Q91XD8 (peptide sequence: LQALQPSDLGPR, peptide start residue: 75) | -0.916
31 | UniProt Q9DB41 (peptide sequence: GAAVNLTLVTPEK, peptide start residue: 68) | 0.677
32 | UniProt P55096 (peptide sequence: EKQTIHSVFRK, peptide start residue: 288) | 0.493
33 | UniProt Q8BTW9 (peptide sequence: SYLDNFIK, peptide start residue: 321) | -1.86
34 | UniProt Q8C4X2 (peptide sequence: DVKPENFLIGRPGNK, peptide start residue: 162) | -1.22
35 | UniProt Q99MK8 (peptide sequence: DLKPANILLDEHGHVR, peptide start residue: 317) | -0.735
36 | UniProt A2ALW5 (peptide sequence: WIYNFNIK, peptide start residue: 263) | 0.844
37 | UniProt E9Q414 (peptide sequence: LPQQIHHYLNASDWER, peptide start residue: 2117) | 0.422
